# In ChEMBL document CHEMBL3988442, “University of Dundee, Small-Polar-MMV Screening Library” (2021):
# For some assays here: Potency and affinity values are given separately.
# Legend:
# Set-up in all cases: scale not given: direction of the effect not stated beside the values
# [1] = target: Protein translocase subunit SecA (Escherichia coli (strain K12)) (UniProt P10408); test: Assay to Identify E. coli SecA ATPase Inhibitors; assay type: functional; conditions: 30 µM
# [2] = target: T1, Ubiquitin-activating enzyme e1, putative (Leishmania donovani (strain BPK282A1)) (UniProt E9BSI1); test: Leishmania donovani Ubiquitin Activating Enzyme (LdE1); assay type: functional; conditions: 30 µM
# T1 sequence (whole entry): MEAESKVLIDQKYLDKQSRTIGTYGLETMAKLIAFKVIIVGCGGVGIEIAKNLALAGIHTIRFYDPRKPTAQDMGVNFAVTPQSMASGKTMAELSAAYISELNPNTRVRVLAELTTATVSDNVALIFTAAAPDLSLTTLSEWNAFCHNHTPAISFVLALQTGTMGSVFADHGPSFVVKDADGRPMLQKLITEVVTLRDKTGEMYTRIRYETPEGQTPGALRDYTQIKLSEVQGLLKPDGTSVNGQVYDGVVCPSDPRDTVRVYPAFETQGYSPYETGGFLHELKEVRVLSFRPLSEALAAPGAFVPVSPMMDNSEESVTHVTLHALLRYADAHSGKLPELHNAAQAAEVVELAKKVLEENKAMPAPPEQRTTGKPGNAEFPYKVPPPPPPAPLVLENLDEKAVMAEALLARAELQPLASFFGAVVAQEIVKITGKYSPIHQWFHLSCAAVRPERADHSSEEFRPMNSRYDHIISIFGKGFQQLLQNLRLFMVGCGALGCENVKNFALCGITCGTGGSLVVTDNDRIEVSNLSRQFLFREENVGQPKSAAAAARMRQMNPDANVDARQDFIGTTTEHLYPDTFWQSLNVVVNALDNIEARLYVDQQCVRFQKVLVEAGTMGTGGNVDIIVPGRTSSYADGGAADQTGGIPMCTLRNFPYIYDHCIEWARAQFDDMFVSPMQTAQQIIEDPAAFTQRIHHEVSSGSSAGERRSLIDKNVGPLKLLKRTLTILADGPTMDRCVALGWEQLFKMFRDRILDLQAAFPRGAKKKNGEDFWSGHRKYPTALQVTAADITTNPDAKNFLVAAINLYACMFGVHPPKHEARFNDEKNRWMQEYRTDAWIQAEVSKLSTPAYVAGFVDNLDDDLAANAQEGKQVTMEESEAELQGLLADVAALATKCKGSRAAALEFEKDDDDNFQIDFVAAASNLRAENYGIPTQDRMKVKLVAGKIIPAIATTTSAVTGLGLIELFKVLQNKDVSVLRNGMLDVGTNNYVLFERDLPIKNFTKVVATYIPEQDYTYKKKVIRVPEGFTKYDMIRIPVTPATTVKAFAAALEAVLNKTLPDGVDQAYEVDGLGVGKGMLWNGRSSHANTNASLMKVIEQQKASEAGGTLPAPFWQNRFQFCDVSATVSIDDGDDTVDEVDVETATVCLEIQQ
# [3] = target: AMP-activated protein kinase, AMPK (Homo sapiens) (UniProt P54646+O43741+P54619+Q9UGJ0+Q9Y478+Q13131+Q9UGI9); test: AMP-dependent Kinase enzyme assay. An in vitro enzyme assay that detects ADP turnover that is directly proportional to AMPK activity. This uses naive AMPK that is activated during the assay with MK-8722; assay type: functional; conditions: 30 µM
# [4] = target: Sialic acid-binding Ig-like lectin 9 (Homo sapiens) (UniProt Q9Y336); test: Hs-Siglec9 ALPHAscreen SOP 20170721; conditions: 10 µM
# Sialic acid-binding Ig-like lectin 9 (Homo sapiens), sequence (Q9Y336 whole entry): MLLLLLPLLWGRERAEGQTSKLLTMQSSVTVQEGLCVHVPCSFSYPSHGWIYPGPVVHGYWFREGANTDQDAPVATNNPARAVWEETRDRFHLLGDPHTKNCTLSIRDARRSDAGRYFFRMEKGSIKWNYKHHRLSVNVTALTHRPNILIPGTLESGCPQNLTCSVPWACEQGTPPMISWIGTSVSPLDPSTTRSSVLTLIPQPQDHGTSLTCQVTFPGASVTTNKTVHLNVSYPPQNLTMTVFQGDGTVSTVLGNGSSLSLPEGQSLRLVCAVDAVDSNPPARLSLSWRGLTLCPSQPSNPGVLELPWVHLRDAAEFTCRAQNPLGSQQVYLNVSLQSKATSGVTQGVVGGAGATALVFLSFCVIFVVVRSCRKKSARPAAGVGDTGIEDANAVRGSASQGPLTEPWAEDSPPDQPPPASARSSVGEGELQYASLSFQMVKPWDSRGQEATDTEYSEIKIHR
# Trypanosoma cruzi = test: Trypanosoma cruzi phosphomannomutase and mannose-1-phosphate guanylyltransferase assay; assay type: functional; conditions: 10 µM
# [5] = target: T2, Arginase-2, mitochondrial (Homo sapiens) (UniProt P78540); test: in vitro enzyme assay to detect the production of urea directly proportional to the activity of Arginase II; assay type: functional; conditions: 33.3 µM; further: in the data most compounds retested in dose-response had high values
# T2 sequence (whole entry): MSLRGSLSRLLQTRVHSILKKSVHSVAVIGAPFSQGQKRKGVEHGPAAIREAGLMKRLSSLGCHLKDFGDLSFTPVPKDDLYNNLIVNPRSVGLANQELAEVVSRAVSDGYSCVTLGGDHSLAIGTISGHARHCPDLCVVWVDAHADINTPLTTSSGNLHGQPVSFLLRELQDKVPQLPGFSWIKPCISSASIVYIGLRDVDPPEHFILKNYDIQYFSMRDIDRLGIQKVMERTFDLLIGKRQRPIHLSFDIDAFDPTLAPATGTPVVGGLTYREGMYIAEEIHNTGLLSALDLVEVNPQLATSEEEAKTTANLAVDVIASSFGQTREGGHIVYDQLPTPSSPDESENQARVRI
# [6] = target: T3, Proteasome subunit beta (Trypanosoma cruzi) (UniProt O96673); test: Trypanosoma cruzi proteasome chymotrypsin-like activity (TcProtChymo) assay.; further: in the data most compounds retested in dose-response had high values; assay type: functional; conditions: 9.37 µM
# T3 sequence (whole entry): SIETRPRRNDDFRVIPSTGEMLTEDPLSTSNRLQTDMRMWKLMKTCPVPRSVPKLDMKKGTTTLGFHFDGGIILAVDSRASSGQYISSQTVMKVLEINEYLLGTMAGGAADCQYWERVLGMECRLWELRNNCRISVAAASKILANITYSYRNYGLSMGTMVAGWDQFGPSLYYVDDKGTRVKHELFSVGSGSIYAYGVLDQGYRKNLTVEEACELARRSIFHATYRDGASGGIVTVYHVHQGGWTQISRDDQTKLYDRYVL
# Homo sapiens = organism: Homo sapiens; test: To identify inhibition of the IFN signalling (Jak-Stat) pathway via expression of an eGFP reporter gene under the control of an IFN-stimulated response element (ISRE) containing MxA promoter.; assay type: functional; conditions: 30 µM
# [7] = target: T4, Tyrosyl-tRNA synthetase, putative (Trypanosoma cruzi (strain CL Brener)) (UniProt Q4DSP6); test: Trypanosoma cruzi tyrosyl tRNA synthetase (TcYRS) _High Tyrosine SOP; assay type: functional; conditions: 30 µM; further: in the data most compounds retested in dose-response had high values
# T4 sequence (whole entry): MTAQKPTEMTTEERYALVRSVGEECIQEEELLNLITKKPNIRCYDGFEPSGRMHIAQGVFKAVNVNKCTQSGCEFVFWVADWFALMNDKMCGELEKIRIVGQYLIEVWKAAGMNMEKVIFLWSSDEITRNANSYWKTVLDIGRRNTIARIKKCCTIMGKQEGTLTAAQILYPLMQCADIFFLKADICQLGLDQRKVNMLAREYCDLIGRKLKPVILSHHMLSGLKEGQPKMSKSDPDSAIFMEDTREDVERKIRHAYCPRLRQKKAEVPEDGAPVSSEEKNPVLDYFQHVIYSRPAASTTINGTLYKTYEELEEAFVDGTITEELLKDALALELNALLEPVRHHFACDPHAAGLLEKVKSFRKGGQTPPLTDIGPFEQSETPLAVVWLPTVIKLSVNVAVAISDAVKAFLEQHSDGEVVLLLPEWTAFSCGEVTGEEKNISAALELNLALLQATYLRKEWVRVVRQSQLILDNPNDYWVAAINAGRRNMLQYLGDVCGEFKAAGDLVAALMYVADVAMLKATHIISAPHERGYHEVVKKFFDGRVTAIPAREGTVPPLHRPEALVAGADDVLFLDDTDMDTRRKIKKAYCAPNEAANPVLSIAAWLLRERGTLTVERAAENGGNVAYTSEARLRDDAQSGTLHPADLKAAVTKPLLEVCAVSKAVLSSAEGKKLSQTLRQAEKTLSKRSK
# [8] = target: T4, Tyrosyl-tRNA synthetase, putative (Trypanosoma cruzi (strain CL Brener)); test: Trypanosoma cruzi tyrosyl tRNA synthetase (TcYRS) SOP; assay type: functional; conditions: 30 µM
# [9] = target: Chromo domain-containing protein 1 (Saccharomyces cerevisiae (strain ATCC 204508 / S288c) (Baker's yeast)) (UniProt P32657); test: ScCHD-1 Enzyme Inhibition Assay; assay type: functional; conditions: 30 µM; further: in the data most compounds retested in dose-response had high values
# Chromo domain-containing protein 1 (Saccharomyces cerevisiae (strain ATCC 204508 / S288c) (Baker's yeast)), sequence (P32657 whole entry, the tested form may be a part): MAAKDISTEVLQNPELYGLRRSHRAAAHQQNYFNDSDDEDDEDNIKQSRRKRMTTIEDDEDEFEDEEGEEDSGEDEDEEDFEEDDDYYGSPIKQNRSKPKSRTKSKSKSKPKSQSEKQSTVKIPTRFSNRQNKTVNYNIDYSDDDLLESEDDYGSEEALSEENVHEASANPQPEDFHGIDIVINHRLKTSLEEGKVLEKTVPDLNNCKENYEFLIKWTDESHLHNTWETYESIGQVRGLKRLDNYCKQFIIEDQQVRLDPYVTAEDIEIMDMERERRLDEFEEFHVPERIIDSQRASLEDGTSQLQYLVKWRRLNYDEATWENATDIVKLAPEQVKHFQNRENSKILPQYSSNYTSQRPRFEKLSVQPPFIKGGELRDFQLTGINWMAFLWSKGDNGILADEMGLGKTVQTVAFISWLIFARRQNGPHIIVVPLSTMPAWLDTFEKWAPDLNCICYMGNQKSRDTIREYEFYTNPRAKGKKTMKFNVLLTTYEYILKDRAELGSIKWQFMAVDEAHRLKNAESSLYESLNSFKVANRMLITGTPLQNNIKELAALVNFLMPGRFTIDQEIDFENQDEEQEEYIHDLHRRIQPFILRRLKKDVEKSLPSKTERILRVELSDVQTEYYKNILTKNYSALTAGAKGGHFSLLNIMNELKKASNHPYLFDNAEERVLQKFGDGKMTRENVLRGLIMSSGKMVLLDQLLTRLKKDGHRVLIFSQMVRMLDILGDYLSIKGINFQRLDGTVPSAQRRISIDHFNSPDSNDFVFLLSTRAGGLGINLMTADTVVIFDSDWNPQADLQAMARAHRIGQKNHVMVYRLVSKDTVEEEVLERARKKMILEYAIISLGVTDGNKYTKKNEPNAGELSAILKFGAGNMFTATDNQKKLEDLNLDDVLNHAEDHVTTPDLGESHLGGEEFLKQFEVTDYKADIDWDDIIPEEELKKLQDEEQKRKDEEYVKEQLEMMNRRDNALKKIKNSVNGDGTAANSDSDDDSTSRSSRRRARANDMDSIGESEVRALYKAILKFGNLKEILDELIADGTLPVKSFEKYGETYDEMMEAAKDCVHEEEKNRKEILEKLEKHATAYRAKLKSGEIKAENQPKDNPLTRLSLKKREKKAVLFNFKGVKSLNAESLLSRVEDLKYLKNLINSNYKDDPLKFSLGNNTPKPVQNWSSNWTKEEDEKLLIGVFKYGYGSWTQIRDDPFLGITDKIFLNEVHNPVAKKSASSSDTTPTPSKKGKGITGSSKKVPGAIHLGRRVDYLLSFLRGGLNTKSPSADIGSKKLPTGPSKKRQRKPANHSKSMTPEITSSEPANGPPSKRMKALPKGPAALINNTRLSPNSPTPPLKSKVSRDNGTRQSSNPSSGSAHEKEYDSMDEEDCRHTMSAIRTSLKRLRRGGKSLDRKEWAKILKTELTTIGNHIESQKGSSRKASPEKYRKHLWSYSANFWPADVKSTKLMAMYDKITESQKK
# Protein translocase subunit SecA (Escherichia coli (strain K12)), sequence (P10408 whole entry): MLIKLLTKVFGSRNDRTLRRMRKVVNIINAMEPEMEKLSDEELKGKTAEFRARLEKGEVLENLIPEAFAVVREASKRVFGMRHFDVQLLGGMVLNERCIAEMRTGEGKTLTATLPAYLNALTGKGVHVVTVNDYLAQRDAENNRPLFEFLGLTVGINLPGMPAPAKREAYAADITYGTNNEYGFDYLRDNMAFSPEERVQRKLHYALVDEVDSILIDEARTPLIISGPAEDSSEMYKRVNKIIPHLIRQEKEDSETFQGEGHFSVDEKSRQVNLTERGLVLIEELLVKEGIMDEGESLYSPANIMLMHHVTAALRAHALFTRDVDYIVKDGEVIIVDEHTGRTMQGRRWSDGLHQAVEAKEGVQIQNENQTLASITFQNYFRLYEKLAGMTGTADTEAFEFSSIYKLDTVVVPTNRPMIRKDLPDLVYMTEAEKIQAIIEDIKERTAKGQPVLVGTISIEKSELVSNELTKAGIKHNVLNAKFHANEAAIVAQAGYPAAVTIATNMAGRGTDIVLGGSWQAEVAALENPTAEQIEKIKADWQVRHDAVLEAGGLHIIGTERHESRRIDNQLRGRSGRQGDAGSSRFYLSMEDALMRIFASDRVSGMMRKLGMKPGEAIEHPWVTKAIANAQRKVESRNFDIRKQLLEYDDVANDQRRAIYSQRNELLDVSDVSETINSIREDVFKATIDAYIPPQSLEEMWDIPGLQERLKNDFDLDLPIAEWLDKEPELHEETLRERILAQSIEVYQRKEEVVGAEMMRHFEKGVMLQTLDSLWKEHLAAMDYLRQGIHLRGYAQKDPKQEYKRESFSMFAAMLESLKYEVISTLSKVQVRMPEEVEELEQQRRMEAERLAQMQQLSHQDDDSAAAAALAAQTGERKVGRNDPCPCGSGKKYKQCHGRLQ
Structure (SMILES),Percent Effect [1] [%],Percent Effect [2] [%],Percent Effect [3] [%],Percent Effect [4] [%],Percent Effect (Trypanosoma cruzi) [%],Percent Effect [5] [%],Percent Effect [6] [%],Percent Effect (Homo sapiens) [%],Percent Effect [7] [%],Percent Effect [8] [%],Percent Effect [9] [%]
O=C(CCN1C(=O)CCC1=O)Nc1cnn(-c2ccccc2Cl)c1,-6.27,10.8,6.39,1.29,-7.52,-0.185,5.92,20.3,4.95,6.1,4.56
CC(C)c1cc(NC(=O)c2ccc(C(=O)NC(C)(C)C)cc2)[nH]n1,-6.52,23.4,112,-4.38,-3,0.712,0.169,53,6.8,24.4,-4.07
Cn1cccc1C(=O)N1CCc2ncc(Cn3cccn3)n2CC1,-5.21,10.7,-0.846,-1.04,2.32,-43.2,0.513,-2.01,2.08,2.5,-3.31
O=C(Nc1cccnc1)[C@H]1CO[C@H]2CCN(c3ncc(F)cn3)C[C@H]2C1,-3.71,5.33,2.01,4.5,0,-55,11.6,-7,8.33,5,-9.48
Cc1cc(CN(C)C(=O)NC2CCN(Cc3ccccc3)C2)no1 (configuration not stated),-1.84,18.4,-5.49,-5.79,4.51,-2.3,15.4,-0.406,8.33,21.9,-12
Cc1cc(C2CCCN(CCCS(=O)(=O)c3ccccc3)C2)n[nH]1 (configuration not stated),-0.801,15.2,-4.79,-8.5,-3.87,6.46,4.34,18.4,4.43,11.4,-5.44
CCS(=O)(=O)c1ccc(N2CCC(NC(=O)CCC(C)C)CC2)cc1,-1.62,10.7,-6.1,12.2,6.13,16.1,6.8,27.1,6.01,8.64,-4.64
CC(C)c1nc(C2CCCN(C(=O)c3ccc4[nH]cnc4c3)C2)no1 (configuration not stated),-9.93,18.2,-3.37,3.45,5.97,-5.26,12.5,10.7,5.71,2.35,-15.3
Cc1ccc(-c2noc(CN3CCOC(CN(C)C)C3)n2)cc1F (configuration not stated),-2.58,-8.11,-2.88,2.97,-3.99,-4.25,-0.539,20.6,1.98,-1.22,2.19
O=C1CC[C@H]2CN(Cc3ccc(Cl)s3)CC[C@H]2N1CCc1c[nH]cn1,-2.35,5.48,2.32,10.8,4.37,-1.6,11.9,34.2,3.12,8.64,-0.239
Cn1cnnc1C1CCCN(C(=O)NCCOc2ccccc2)C1 (configuration not stated),-3.04,23.4,1.73,-22.3,4.8,-1.47,15.9,16.1,5.71,21.2,-12
COc1ccc(NC(=O)c2ccc[nH]2)c(N2CCN(C(C)=O)CC2)n1,-1.32,10.8,-4.59,-2.38,0.781,37.1,7.18,-7.2,6.93,13.4,-6.01
Cc1cccc(-c2noc(CN3CC(n4cc(C)cn4)C3)n2)c1,-0.775,-13,-3.33,7.4,5.24,-2.85,27.4,26.4,1.94,14.6,-5.58
O=C(Nc1ccccc1F)N1CCN(Cc2noc(C3CC3)n2)CC1,-1.58,11.4,5.8,0.391,-2.36,4.09,8.4,4.54,5.21,20.2,-23.3
CCOCC(O)CN1CCN(C(=O)c2ccccc2Cl)CC1 (configuration not stated),-5.28,5.26,5.55,2.24,0,2.3,-3.17,-0.893,1.47,7.32,4.97
C[C@H]1C[C@H]2CN(C(=O)c3ccncn3)CC[C@H]2O1,-6.88,2.7,-0.849,-1.39,2.54,2.08,12.1,-0.328,6.93,1.22,-3.3
CC(C)CNC(=O)NC(=O)CNc1ccccc1SCC(C)C#N (configuration not stated),-5.8,11,6,16.8,1.37,6.82,9.41,11.3,0,12.5,-5.23
O=C(NC(Cc1ccsc1)c1nccs1)C1CCOCC1 (configuration not stated),-2.92,9.46,12.2,0.886,-4.74,-0.232,3.12,10.9,1.07,9.09,7.79
CC(=O)c1cccc(OCCCC(=O)NCC2CCCN2C)c1 (configuration not stated),-3.97,13.2,-2.69,14.8,3.57,0,11.7,6.04,10.3,21.9,-9.7
CCNC(=O)C1CCN(Cc2csc(-c3ccc(C)o3)n2)CC1,-0.895,11.4,2.01,2.17,2.97,1.5,14.1,27.6,7.29,20.2,-26.4
CCc1n[nH]c(C2CN(CC(=O)NCCc3ccsc3)CCO2)n1 (configuration not stated),-2.71,5.48,-4.4,11.2,5.09,4.09,1.42,4.97,1.07,5,-5.13
Cc1cnn(CC2CCCCN2CC(=O)Nc2c(C)n[nH]c2C)c1 (configuration not stated),-3.93,6.33,8.13,0.215,-4.62,-5.81,6.86,16.1,1.04,10.1,-14.4
